# Article PMC5540273 (PLoS ONE, 2017)
# Where “and” joins values, the source holds several entries; their conditions need not be identical. Equal entries are not always repeated. Where two headings read alike, the source gives them in different places.
# Columns and labels:
# [1] = test system: T1, AMPK-alpha2; conditions: concentration: 1 μM, replicates: in singlicate, n = 1
# T1 construct: gene PRKAA2
# [2] = test system: ANKK1; conditions: concentration: 1 μM, replicates: in singlicate; n = 1
# [3] = test system: T2, ARK5; conditions: concentration: 1 μM, replicates: in singlicate, n = 1
# T2 construct: gene NUAK1
# [4] = test system: T3, ASK1; conditions: concentration: 1 μM, replicates: in singlicate, n = 1
# T3 construct: gene MAP3K5
# [5] = test system: T4, ASK2; conditions: concentration: 1 μM, replicates: in singlicate, n = 1
# T4 construct: gene MAP3K6
# [6] = test system: AURKA; conditions: concentration: 1 μM, replicates: in singlicate, n = 1
# [7] = test system: AURKB; conditions: concentration: 1 μM, replicates: in singlicate, n = 1
# [8] = test system: AURKC; conditions: concentration: 1 μM, replicates: in singlicate, n = 1
# [9] = test system: AXL; conditions: concentration: 1 μM, replicates: in singlicate, n = 1
# [10] = test system: T5, BIKE; conditions: concentration: 1 μM, replicates: in singlicate, n = 1
# T5 construct: gene BMP2K
# 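Also: KINOMEscan kinase panel screen.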
SMILES,%Inh [1],%Inh [2],%Inh [3],%Inh [4],%Inh [5],%Inh [6],%Inh [7],%Inh [8],%Inh [9],%Inh [10],%Inh ([1]; 1 µM),%Inh ([3]; 1 µM),%Inh ([4]; 1 µM),%Inh ([5]; 1 µM),%Inh ([6]; 1 µM),%Inh ([7]; 1 µM),%Inh ([8]; 1 µM),%Inh ([9]; 1 µM),%Inh ([10]; 1 µM)
NS(=O)(=O)CCc1cccc(Nc2nccc(-c3c(-c4cccc(NC(=O)c5c(F)cccc5F)c4)nn4ccccc34)n2)c1 [GSK336735],33%,83%,84%,2%,0%,93.5%,81%,72%,90.5%,27%,–,–,–,–,–,–,–,–,–
N#Cc1ccc(-c2cc(-c3c[nH]nc3-c3ccccn3)ccn2)cc1 [GW693028],49%,0%,27%,0%,0%,0%,32%,0%,0%,11%,–,–,–,–,–,–,–,–,–
CN(C1=C(c2ccccc2)C(=O)NC1=O)c1ccccc1 [SB-334860],23%,9%,42%,12%,0%,21%,10%,0%,0%,0%,–,–,–,–,–,–,–,–,–
O=C(NOCC1CC1)c1ccc(F)c(F)c1Nc1ccc(I)cc1Cl,0%,0%,0%,0%,0%,0%,0%,20%,2%,43%,–,–,–,–,–,–,–,–,–
NCC(NC(=O)c1cc(-c2cn[nH]c2)c(-c2ccnc3[nH]ccc23)s1)c1ccccc1.O=C(O)C(F)(F)F.O=C(O)C(F)(F)F (stereo not drawn) [GSK1325775],24%,0%,52%,11%,23%,95.6%,83%,82%,45%,99.7%,–,–,–,–,–,–,–,–,–
CNc1ncnc2[nH]ncc12 [SKF-18355],0%,0%,0%,0%,0%,2%,34%,0%,0%,0%,–,–,–,–,–,–,–,–,–
COc1ccc(Nc2ncc(C#N)c(Nc3ccccc3C(N)=O)n2)cc1N1CCN(C)CC1.Cl [GSK1558669],99.8%,52%,100%,0%,22%,99.9%,99.9%,100%,98.9%,100%,–,–,–,–,–,–,–,–,–
N#Cc1c(N2CCOCC2)sc(-c2ccn[nH]2)c1-c1ccc(Cl)cc1,0%,0%,0%,0%,0%,44%,4%,0%,0%,0%,–,–,–,–,–,–,–,–,–
Cc1c2ccc(N(C)c3ccnc(Nc4cccc(S(N)(=O)=O)c4)n3)cc2nn1Cc1ccccc1.Cl.Cl [GW787226],0%,0%,0%,0%,0%,29%,54%,38%,73%,0%,–,–,–,–,–,–,–,–,–
NCCNS(=O)(=O)c1ccc(-c2ccnc3[nH]ccc23)cc1 [GSK977617],–,0%,–,–,–,–,–,–,–,–,60% and 31%,45% and 17%,30% and 5%,21% and 18%,51% and 39%,71% and 67%,92.4% and 84%,93% and 87%,97.4% and 93.3%
[2H]C([2H])(c1cccc(C(F)(F)F)c1C)n1ccn2c(=O)nc(N3CCOCC3)cc12 [GSK2336394],15%,0%,0%,1%,0%,0%,11%,13%,8%,23%,–,–,–,–,–,–,–,–,–
CC(C)Oc1ccc2c(-c3ccnc(Nc4ccc(N5CCN(C)CC5)cc4)n3)cnn2n1 [GW696155],52%,20%,95.5%,0%,0%,98.6%,70%,75%,74%,99.8%,–,–,–,–,–,–,–,–,–
COc1ccc(Nc2nccc(N3CCC(NC(=O)Nc4cc(C)ccc4C)C3)n2)cc1 (stereo not drawn) [GSK1379741],0%,0%,11%,12%,0%,15%,37%,46%,0%,0%,–,–,–,–,–,–,–,–,–
CN(C(=O)c1ccc(-c2cc(-c3c[nH]nc3-c3ccccn3)ccn2)cc1)C1CCOCC1 [GW810083],0%,0%,15%,44%,0%,0%,0%,7%,48%,20%,–,–,–,–,–,–,–,–,–
Cc1cccc(-c2nc(-c3ccc(S(C)(=O)=O)cc3)sc2-c2ccncc2)c1,7%,0%,13%,0%,15%,24%,23%,0%,12%,0%,–,–,–,–,–,–,–,–,–
Fc1ccc(-c2nn3c(OCC(F)(F)F)cccc3c2-c2ccncc2)cc1 [GW514784],0%,25%,0%,0%,0%,0%,0%,0%,0%,11%,–,–,–,–,–,–,–,–,–
Cc1nnc(-c2ccc(C)c(-c3ccc(C(=O)Nc4ccc(NS(C)(=O)=O)cc4)cc3)c2)o1 [GW702865],1%,14%,0%,0%,0%,30%,8%,3%,1%,7%,–,–,–,–,–,–,–,–,–

SMILES,%Inh [1],%Inh [2],%Inh [3],%Inh [4],%Inh [5],%Inh [6],%Inh [7],%Inh [8],%Inh [9],%Inh [10],%Inh ([1]; 1 µM),%Inh ([3]; 1 µM),%Inh ([4]; 1 µM),%Inh ([5]; 1 µM),%Inh ([6]; 1 µM),%Inh ([7]; 1 µM),%Inh ([8]; 1 µM),%Inh ([9]; 1 µM),%Inh ([10]; 1 µM)
Cl.Nc1ncnc2occ(-c3ccc(NC(=O)Nc4cc(C(F)(F)F)ccc4F)cc3)c12 [SB-707548],22%,77%,21%,32%,0%,53%,96.7%,53%,97.7%,10%,–,–,–,–,–,–,–,–,–
c1ccc(-c2n[nH]cc2-c2ccnc3ccccc23)nc1 [GW271431],11%,22%,5%,0%,0%,12%,20%,10%,11%,24%,–,–,–,–,–,–,–,–,–
O=c1cc(N2CCOCC2)nc2n(Cc3cccc(Cl)c3Cl)c(C3CC3)nn12 [GSK2358994],0%,0%,0%,0%,0%,0%,4%,0%,3%,0%,–,–,–,–,–,–,–,–,–
Cl.Oc1cccc(Nc2ccnc3cc(-c4ccncc4)ccc23)c1 [GW494601],0%,43%,9%,0%,0%,23%,43%,32%,21%,7%,–,–,–,–,–,–,–,–,–
CCc1nc(-c2cccc(C)c2)c(-c2ccnc(NCc3ccccc3)c2)s1,5%,0%,15%,0%,0%,0%,14%,0%,0%,0%,–,–,–,–,–,–,–,–,–
Cn1cc(-c2ccc3c(c2)CCN3C(=O)Cc2ccccc2Cl)c2c(N)ncnc21 [GSK2608885],30%,4%,94%,0%,0%,98%,86%,74%,94%,23%,–,–,–,–,–,–,–,–,–
Fc1ccc(-c2ncn(CCCN3CCOCC3)c2-c2ccccn2)cc1 [SB-211742],0%,0%,0%,10%,0%,0%,0%,0%,6%,23%,–,–,–,–,–,–,–,–,–
CC(C)(C)n1cnc2c(N)ncnc21 [SKF-97359],0%,0%,19%,0%,0%,0%,15%,0%,45%,0%,–,–,–,–,–,–,–,–,–
COc1ccc(Nc2nccc(N3CCC(NC(=O)Nc4cccc(C(C)=O)c4)C3)n2)cc1 (stereo not drawn) [GSK1379731],0%,0%,50%,0%,0%,0%,0%,40%,9%,30%,–,–,–,–,–,–,–,–,–
COc1ccc(CNC(=O)NC2CCN(c3ccnc(Nc4ccc(OC)cc4)n3)C2)cc1 (stereo not drawn) [GSK1379727],0%,0%,0%,0%,0%,5%,22%,56%,7%,11%,–,–,–,–,–,–,–,–,–
COc1cc2c(cc1OC[C@@H](O)CO)ncc1c3ccc(C#N)cc3[nH]c21,0%,73%,0%,0%,0%,6%,52%,0%,17%,96.2%,–,–,–,–,–,–,–,–,–
Cc1ccc(C(=O)NCC(N)=O)cc1-n1c(C)cc(OCc2ccc(F)cc2F)c(Br)c1=O,11%,0%,0%,12%,0%,0%,0%,8%,11%,7%,–,–,–,–,–,–,–,–,–
COc1cc2ncn(-c3cc(OCc4sccc4Cl)c(C(N)=O)s3)c2cc1OC [GSK448459],0%,0%,15%,0%,0%,0%,12%,41%,10%,90%,–,–,–,–,–,–,–,–,–
COc1ccc(COc2cc(-n3cnc4ccccc43)sc2C(N)=O)cc1 [GSK1024304],0%,8%,14%,0%,0%,2%,0%,12%,0%,25%,–,–,–,–,–,–,–,–,–
Cc1cccc(-c2nc(Nc3ccc4ncsc4c3)c3ccccc3n2)n1 [GW867588],0%,0%,0%,15%,20%,22%,8%,0%,0%,0%,–,–,–,–,–,–,–,–,–
CCn1cnc2c(N)ncnc21 [GW345098],0%,0%,0%,15%,0%,4%,6%,4%,0%,5%,–,–,–,–,–,–,–,–,–
